Test systems include HOP-62 NSCLC; NCI-H460 lung; A549/ATCC NSCLC; 786-0 renal; DU-145 prostate; MALME-3M melanoma; RXF 393 renal; UACC-257 melanoma; SNB-19 CNS; SK-MEL-2 melanoma; UO-31 renal; A498 renal; HL-60(TB) leukemia; RPMI-8226 leukemia; OVCAR-5 ovarian; OVCAR-4 ovarian; T-47D breast; HCC-2998 colon; SF-295 CNS; M14 melanoma.
Experiment in all cases: NCI-60 one-dose screen, 48 h (100 = growth as untreated, 0 = no growth, -100 = all killed)
What all share (details): 10 µM unless noted

From PubChem BioAssay (NCI) come the findings set out here.

The panel holds about 83,000 compounds, 20% with a hit somewhere; the sample as a whole holds those more often.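 Cells were grown in 96-well plates and exposed to the test compound at a single concentration for 48 hours; results are reported as percent growth, with values below 10 considered active.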 A number with no mark means an inactive call. Activity calls are given as the source filed them.

Take `CC1(C)N=C(N)N=C(N)N1c1ccc(OCCCCNC(=O)c2ccc(S(=O)(=O)F)cc2)c(Cl)c1`: the growth is 102% with HOP-62 NSCLC; 19.8% in the assay with NCI-H460 lung; 51% with A549/ATCC NSCLC; 40.9% with 786-0 renal; 55% in the assay on DU-145 prostate; 71.3% in the assay with MALME-3M melanoma. The growth in the assay on RXF 393 renal was 76.3%; in the assay on UACC-257 melanoma, 54.7%; in the assay on SNB-19 CNS, 103%; in the assay with SK-MEL-2 melanoma, 82.4%; in the assay on UO-31 renal, 77%; with A498 renal it was 105%. For the same compound, the growth with HL-60(TB) leukemia was 36.2%; in the assay on RPMI-8226 leukemia it was 89.9%; with OVCAR-5 ovarian, 56.2%; in the assay with OVCAR-4 ovarian, 107%; in the assay on T-47D breast, 104%; in the assay on HCC-2998 colon, 83.1%.
For `OB([O][Hg][c]1ccccc1)[O][Hg][c]1ccccc1`, the growth with HOP-62 NSCLC was -90.3% (active); in the assay on NCI-H460 lung it was -21.4% (active); in the assay on A549/ATCC NSCLC, 24%; in the assay on 786-0 renal, -76.6% (active); with DU-145 prostate it was -73.5% (active); in the assay with MALME-3M melanoma, -88.1% (active). Further, the growth is -94.3% (active) in the assay with RXF 393 renal; -32.1% (active) in the assay with SF-295 CNS; -98.3% (active) with UACC-257 melanoma; -80.9% (active) in the assay on M14 melanoma; 5.87% (active) in the assay on SNB-19 CNS; -74.9% (active) with SK-MEL-2 melanoma. The growth was -94.1% (active) in the assay with UO-31 renal; -31.2% (active) in the assay with A498 renal; -53.3% (active) in the assay with HL-60(TB) leukemia; -44.4% (active) with RPMI-8226 leukemia; -64% (active) in the assay with OVCAR-5 ovarian; 7.38% (active) with OVCAR-4 ovarian. The figures for the growth in the assay with T-47D breast and with HCC-2998 colon were -42.4% (active) and -45.5% (active), respectively.
Regarding `C[CH2][Pb]([CH2]C)([CH2]C)[O]C(=O)COC`, the growth with HOP-62 NSCLC is -16.2% (active); in the assay with NCI-H460 lung it was 3.94% (active); in the assay on 786-0 renal, -46.4% (active); with DU-145 prostate it was 10.3%; in the assay with MALME-3M melanoma, 10.6%; with RXF 393 renal, -8.73% (active). The growth in the assay on SF-295 CNS was -58.5% (active); in the assay on M14 melanoma, 9.74% (active); with SK-MEL-2 melanoma, -38.7% (active); with UO-31 renal it was -9.22% (active); in the assay with A498 renal, -3.55% (active); in the assay with HL-60(TB) leukemia it was -50% (active). The growth is -4.48% (active) with OVCAR-5 ovarian, 9.63% (active) in the assay with OVCAR-4 ovarian, 17.2% with T-47D breast and -49.9% (active) with HCC-2998 colon.
